Shown are actives, neighbours in structure and some others; about 8.1% of the full set was active somewhere.
KB-3-1 cytotox – KB-3-1 parental cell cytotoxicity; KB-3-1 viability, CellTiter-Glo ATP luminescence, 72 h; Potency, µM (doses to about 46.1 µM), usual class: cytotoxic; 1.4% of 400,000 active; AID 1347075; note: nearly all actives have a fitted effect of over 60% in size
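Cytotoxicity in the drug-sensitive parental line KB-3-1 was scored as loss of CellTiter-Glo luminescence following 72 h incubation with compound. Values come from curve fitting of normalized concentration-response data.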
MCF10A rereplic – inducers of DNA re-replication in MCF 10A breast cells; MCF 10A DNA re-replication, Hoechst nuclear intensity, 48 h; Potency, µM (top dose mostly 46.1 µM), usual class: activators; 2.9% of 350,000 active; AID 624296; note: nearly all actives have a fitted effect of over 50% in size
ELG1 repair inh – inhibitors of ELG1-dependent DNA repair in HEK293T cells | Potency, µM (titrated, usually from 46.1 µM), usual class: inhibitors | 2.3% of 330,000 active | HEK293T ELG1-luciferase reporter, luminescence, 16 h; DNA damage induced by 5-fluorouridine; note: nearly all actives have a fitted effect of over 55% in size
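Overnight (16 hr) co-exposure of 2,000 cells/well to 5-fluorouridine and compound at 37 °C preceded detection. Luciferase was quantified via ONE-Glo luminescence; loss of signal denotes inhibition.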
KB-V1 cytotox – KB-V1 MDR subline cytotoxicity. KB-V1 MDR cells viability, CellTiter-Glo, 72 h. 3.4% of 400,000 active. Potency, µM (highest dose often 46.1 µM), most hits filed as cytotoxic; note: nearly all actives have a fitted effect of over 60% in size
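Compound-treated KB-V1 multidrug-resistant cells, 72 h, 37 degrees C; viability by CellTiter-Glo. Fitted qHTS curves give the values.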
SW480 rerep – inducers of DNA re-replication in SW480 colon cancer cells; SW480 DNA re-replication, Hoechst DNA content imaging, 48 h; Potency, µM (top dose mostly 46.1 µM), hits mostly activators; 1.8% of 340,000 active; note: nearly all actives have a fitted effect of over 55% in size
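Readout is total intensity of Hoechst-stained nuclei, excited at 405 nm and collected at 500-530 nm. Compound treatment lasted 48 hr at 37 C in 5% CO2 before staining.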
Large screens that a line does not name were inactive. Calls come from the whole dose curve; as a rule, active = well fitted curve in the direction sought with a large enough effect; inconclusive = small, poorly fitted or top-dose-only effect, or another doubt; inactive = no such curve, though single readings can be large; an effect the other way counts as inactive or inconclusive.

Cc1nn(C(C)C(=O)Nc2sc3c(c2C#N)CCCC3)c(C)c1[N+](=O)[O-] (stereo not drawn)	MCF10A rereplic inconclusive, ELG1 repair inh inconclusive, KB-V1 cytotox inconclusive, SW480 rerep inconclusive
CCc1cc(C(=O)N2CCCC(C(=O)c3cccc4ccccc34)C2)n(C)n1 (stereo not drawn)	KB-3-1 cytotox 21µM, ELG1 repair inh inconclusive, KB-V1 cytotox 5.2µM
Cn1ncc2c(Nc3cccc(Cl)c3)nc(Nc3cccc(Cl)c3)nc21	KB-3-1 cytotox inconclusive, MCF10A rereplic 18µM, ELG1 repair inh inconclusive, KB-V1 cytotox inconclusive, SW480 rerep inconclusive
O=C(CC1C(=O)NCCN1Cc1cccc(Oc2ccccc2)c1)NCc1cccnc1 (stereo not drawn)	none
Cc1ccc2nc(SCC(=O)NC3CCCc4ccccc43)[nH]c2c1 (stereo not drawn)	KB-3-1 cytotox inconclusive, MCF10A rereplic 14.6µM, ELG1 repair inh inconclusive, KB-V1 cytotox 14.6µM, SW480 rerep inconclusive
CNC(=O)c1cc2ccccc2o1	ELG1 repair inh inconclusive
Cc1ccccc1NC(=O)COC(=O)c1ccccc1OCC(=O)Nc1ccc(Br)cc1	none (no result: MCF10A rereplic, ELG1 repair inh, SW480 rerep)
C=CCc1cc(C)ccc1OCC(O)CN1CCN(c2ccccc2)CC1 (stereo not drawn)	none
COc1cccc(CNC(=O)c2c(O)nc3ccccn3c2=O)c1	KB-V1 cytotox 23µM (no result: MCF10A rereplic, ELG1 repair inh, SW480 rerep)
Cc1ccc(NC(=O)CSc2nn(-c3ccc(Cl)cc3)c(=S)s2)cc1S(=O)(=O)N(C)C	KB-3-1 cytotox inconclusive, ELG1 repair inh 15µM, KB-V1 cytotox 21µM (no result: SW480 rerep)
CC(=O)N1CCCc2cc(S(=O)(=O)N3CCC(C)CC3)ccc21	KB-V1 cytotox 21µM
OC[C@@H]1[C@@H](c2ccc(F)cc2)C(c2cccc(Cl)c2)=NN1c1ccccc1	KB-3-1 cytotox inconclusive, MCF10A rereplic 0.581µM, KB-V1 cytotox inconclusive, SW480 rerep 0.13µM
COc1cccc(NC(=O)COc2ncnc3sc(C)c(C)c23)c1	none
Cc1cccc2nc(-c3cccnc3)c(Nc3ccccc3)n12	KB-3-1 cytotox inconclusive, ELG1 repair inh 18µM, KB-V1 cytotox 18µM
CCOc1cc(/C=N\NC(N)=O)cc(Br)c1OC(C)C	KB-3-1 cytotox 7.31µM, MCF10A rereplic inconclusive, KB-V1 cytotox 11.6µM, SW480 rerep inconclusive
Cc1cccc2cc(CN(Cc3nnnn3C3CCCC3)C3CCCCC3)c(=O)[nH]c12	MCF10A rereplic inconclusive, KB-V1 cytotox 23.1µM, SW480 rerep inconclusive (no result: ELG1 repair inh)
Cc1nn(C)c(C)c1NC(=O)CCl	KB-3-1 cytotox 11.6µM, ELG1 repair inh inconclusive
COCCOC(=O)C(C#N)c1nc2ccccc2nc1N1CCN(Cc2ccccc2)CC1 (stereo not drawn)	ELG1 repair inh inconclusive
C[C@@H]1CN([C@H](C)CO)C(=O)c2cccc(NC(=O)Nc3ccc(F)cc3)c2O[C@H]1CN(C)C(=O)Nc1ccc(C(F)(F)F)cc1	KB-3-1 cytotox inconclusive, ELG1 repair inh 6.5µM, KB-V1 cytotox inconclusive
Cc1nn(CC(=O)NC2CCC(C)CC2)c(C)c1[N+](=O)[O-] (stereo not drawn)	none
Oc1ccc(C[C@H]2CNC(=S)N2CC2CCCN2C[C@H](Cc2ccc(O)cc2)N2C[C@H](Cc3ccccc3)N(CC3CCCCCC3)C2=S)cc1 (stereo partly drawn)	KB-3-1 cytotox inconclusive, MCF10A rereplic inconclusive (no result: ELG1 repair inh)
CC(C)(C)c1ccc(C(=O)NNC(=O)c2cccc(Br)c2)cc1	MCF10A rereplic 12µM, ELG1 repair inh inconclusive, SW480 rerep inconclusive
Cc1ccc(CSCCNC(=O)c2ccc(Cl)c(S(=O)(=O)N3CCOCC3)c2)cc1	KB-3-1 cytotox 20.6µM, ELG1 repair inh 23.1µM, KB-V1 cytotox 3.66µM
CCOc1cc(S(=O)(=O)N2CC=C(c3ccc(F)cc3)CC2)c(OCC)cc1-n1cnnn1	KB-3-1 cytotox inconclusive, ELG1 repair inh 5.8µM, KB-V1 cytotox inconclusive
COc1ccc2oc(=O)c(-c3csc(Nc4cccc(O)c4)n3)cc2c1	MCF10A rereplic 23.1µM, ELG1 repair inh 25.9µM, KB-V1 cytotox inconclusive, SW480 rerep inconclusive
COc1cc(C(=O)N/N=C/c2sc(N3CCOCC3)nc2-c2ccccc2)cc(OC)c1OC	ELG1 repair inh 11.6µM
CCOc1ccc(-c2nonc2NC(=O)c2oc3cc(Br)ccc3c2C)cc1	KB-3-1 cytotox 3.7µM, KB-V1 cytotox inconclusive (no result: MCF10A rereplic, ELG1 repair inh, SW480 rerep)
Cc1ccc(C(=O)Nc2ccc(S(=O)(=O)N3CCOCC3)cc2)cc1	none
CCc1nc(SCC(=O)Nc2nnc(CC(C)C)s2)n[nH]1	MCF10A rereplic inconclusive
Cc1nn2c(NCc3ccccn3)cc(C(C)(C)C)nc2c1-c1ccccc1	KB-3-1 cytotox inconclusive, MCF10A rereplic 2.6µM, ELG1 repair inh inconclusive, SW480 rerep 2.9µM
Cc1ccc(Cl)cc1NC(=O)c1cccc(OC(F)F)c1	KB-V1 cytotox 18.4µM
CCn1c(C)nc2cc(S(=O)(=O)C(F)(F)F)ccc21	KB-3-1 cytotox inconclusive
Cn1c(=O)c2c(nc(NCc3ccc4c(c3)OCO4)n2Cc2ccccc2F)n(C)c1=O	KB-3-1 cytotox inconclusive, ELG1 repair inh inconclusive, KB-V1 cytotox inconclusive
COc1cc(NS(=O)(=O)c2ccc(NC(=O)/C=C/c3cccc([N+](=O)[O-])c3)cc2)ncn1	none
CC(C)N(C(=O)Cn1cc(S(=O)(=O)CC(=O)NC2CCCCC2)c2ccccc21)C(C)C	none
CN(C)c1ncnc2c1ccn2C1OC(CO)C(O)C1O (stereo not drawn)	KB-3-1 cytotox 0.82µM, MCF10A rereplic 2.3µM, KB-V1 cytotox inconclusive, SW480 rerep 15µM (no result: ELG1 repair inh)
CCOc1ccccc1N1CCN(C(=O)c2cc3ccccc3cc2OC)CC1	KB-3-1 cytotox 3.7µM, MCF10A rereplic 2.1µM, KB-V1 cytotox 16µM, SW480 rerep 15µM
Cc1ccc(-c2nc(CS(=O)(=O)CC(=O)N3CCCCCC3)c(C)o2)cc1	ELG1 repair inh inconclusive
CCc1nnc(NC(=O)C2CCN(c3nccc(C)n3)CC2)s1	KB-V1 cytotox 16µM
COc1cccc(C(c2c(NC(=O)c3ccco3)sc(C)c2C)N2CCOCC2)c1 (stereo not drawn)	KB-3-1 cytotox 23µM, MCF10A rereplic 21µM, KB-V1 cytotox inconclusive
CCN(C(=O)CSc1ccc2ccccc2n1)C1CCCCC1	KB-3-1 cytotox inconclusive, MCF10A rereplic inconclusive, KB-V1 cytotox 18µM
CCCCNc1c(-c2ccc(OC)c(SC(C)CC)c2)nc2ccc(Cl)cn12 (stereo not drawn)	MCF10A rereplic 21µM
CC(=O)Nc1ccc(S(=O)(=O)N2CCC(C(=O)c3ccc(Cl)cc3)CC2)cc1	MCF10A rereplic inconclusive, ELG1 repair inh 18µM
Cc1ccc(S(=O)(=O)N2CCCCC2)cc1NC(=O)CCNC(=O)c1ccc([N+](=O)[O-])cc1	SW480 rerep inconclusive
Cc1ccccc1-c1nc2c3ccccc3nc(=S)n2[nH]1	MCF10A rereplic 7.31µM

Assay outcomes from PubChem BioAssay.
